From PubChem BioAssay
Results filed as inconclusive are left out. Active and inactive are the calls of the source. Unless noted, cut-off not given; nearly all actives show AC50 up to about 26 µM.

Test system: Aerobactin synthetase IucA (Klebsiella pneumoniae)
Assay: inhibition of K. pneumoniae IucA enzyme – biochemical, Tocris library, absorbance (AID 1345561; call rule not given here;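 further: 100% = enzyme without compound and 0% = no enzyme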)
Conditions: purified IucA enzyme assay, absorbance (OD) read-out; hits give low values; concentration not given here

SMILES	remaining activity
O=C(O)C1=CCCNC1	107% (inactive)
COc1cccc(OC)c1OCCNCC1COc2ccccc2O1 (stereo not given)	108% (inactive)
O=C(O)c1cc(=O)c2ccc(Cl)cc2[nH]1	104% (inactive)
COc1cc2c(c(OC)c1OC)-c1ccc(OC)c(=O)cc1C(NC(C)=O)CC2 (stereo not given)	109% (inactive)
CC(C)C[C@H]1C(=O)N2CCC[C@H]2[C@]2(O)O[C@](NC(=O)[C@@H]3C=C4c5cccc6[nH]c(Br)c(c56)C[C@H]4N(C)C3)(C(C)C)C(=O)N12	93.8% (inactive)
O=C(/C=C/c1ccc(O)c(O)c1)O[C@H](Cc1ccc(O)c(O)c1)C(=O)O	105% (inactive)
O=C(O)C1=CCNCC1	102% (inactive)
O=C(O)Cc1nn(Cc2ccc(Br)cc2F)c(=O)c2ccccc12	92.7% (inactive)
CCCn1c(=O)c2[nH]c(C3CCCC3)nc2n(CCC)c1=O	119% (inactive)
C=C1C(=O)O[C@H]2[C@H]1CC/C(C)=C/CC[C@@]1(C)O[C@@H]21	83.6% (inactive)
O=C(O)c1cc(=O)c2ccccc2[nH]1	94.6% (inactive)
O=C(O)c1c2ccccc2cc2ccccc12	101% (inactive)

Test system: not listed separately
Assay: viability loss in pontine glioma line – cell-based, SU-DIPG-XVII, MIPE5.0, CellTiter-Glo, qHTS, dose response (AID 1347060);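 on AC50: cells exposed to compound for 48 hours before viability readout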
Conditions: CellTiter-Glo ATP luminescence

SMILES	outcome	AC50
CCC(=O)NCC[C@@H]1CCc2ccc3c(c21)CCO3	inactive	–
C=C1CC[C@@H]2[C@](C)(CO)[C@H](O)CC[C@@]2(C)[C@@H]1C/C=C1/C(=O)OC[C@H]1O	–	16600 nM (active)
C[C@@H]1[C@H](O)[C@@H](C)/C=C/C=C/C=C/C=C/C=C/C=C/C=C/[C@H](O[C@@H]2O[C@H](C)[C@@H](O)[C@H](N)[C@@H]2O)C[C@@H]2O[C@](O)(C[C@@H](O)C[C@@H](O)[C@H](O)CC[C@@H](O)C[C@@H](O)CC(=O)O[C@H]1C)C[C@H](O)[C@H]2C(=O)O	inactive	–
CC(C)(S)[C@@H](N)C(=O)O	inactive	–
CC1(C)[C@@H](O)CC[C@]2(C)[C@H]3C(=O)C=C4[C@@H]5C[C@@](C)(C(=O)O)CC[C@]5(C)CC[C@@]4(C)[C@]3(C)CC[C@@H]12	inactive	–
CN[C@H](CC(C)C)C(=O)N[C@H]1C(=O)N[C@@H](CC(N)=O)C(=O)N[C@H]2C(=O)N[C@H]3C(=O)N[C@H](C(=O)N[C@H](C(=O)O)c4cc(O)cc(O)c4-c4cc3ccc4O)[C@H](O)c3ccc(c(Cl)c3)Oc3cc2cc(c3O[C@@H]2O[C@H](CO)[C@@H](O)[C@H](O)[C@H]2O[C@H]2C[C@](C)(N)[C@H](O)[C@H](C)O2)Oc2ccc(cc2Cl)[C@H]1O	inactive	–
CC[C@@]1(O)C[C@H](O[C@H]2C[C@H](N(C)C)[C@H](O[C@H]3C[C@H](O)[C@H](O[C@H]4CCC(=O)[C@H](C)O4)[C@H](C)O3)[C@H](C)O2)c2c(cc3c(c2O)C(=O)c2c(O)cccc2C3=O)[C@H]1C(=O)OC	–	14800 nM (active)
COc1cc([C@@H]2c3cc4c(cc3[C@@H](O[C@@H]3O[C@@H]5CO[C@@H](c6cccs6)O[C@H]5[C@H](O)[C@H]3O)[C@H]3COC(=O)[C@H]23)OCO4)cc(OC)c1O	–	332 nM (active)
C[C@H]1O[C@@H](O[C@H]2[C@@H](O)C[C@H](O[C@H]3[C@@H](O)C[C@H](O[C@H]4CC[C@@]5(C)[C@H](CC[C@@H]6[C@@H]5C[C@@H](O)[C@]5(C)[C@@H](C7=CC(=O)OC7)CC[C@]65O)C4)O[C@@H]3C)O[C@@H]2C)C[C@H](O)[C@@H]1O	–	166 nM (active)
CCC[C@@H]1C[C@@H](C(=O)N[C@@H]([C@H]2O[C@H](SC)[C@H](O)[C@@H](O)[C@H]2O)[C@H](C)Cl)N(C)C1	inactive	–
CC(C)(O)CC[C@@H](O)[C@](C)(O)[C@H]1CC[C@@]2(O)C3=CC(=O)[C@@H]4C[C@@H](O)[C@@H](O)C[C@]4(C)[C@H]3CC[C@]12C	inactive	–
C=C(C)[C@@H]1CC[C@]2(C(=O)O)CC[C@]3(C)[C@H](CC[C@@H]4[C@@]5(C)CC[C@H](O)C(C)(C)[C@@H]5CC[C@]43C)[C@@H]12	–	20900 nM (active)
COc1cc([C@@H]2c3cc4c(cc3[C@H](O)[C@H]3COC(=O)[C@@H]23)OCO4)cc(OC)c1OC	–	525 nM (active)
COc1ccc([C@@H]2CC(=O)c3c(O)cc(O[C@@H]4O[C@H](CO[C@@H]5O[C@@H](C)[C@H](O)[C@@H](O)[C@H]5O)[C@@H](O)[C@H](O)[C@H]4O)cc3O2)cc1O	inactive	–
COc1ccc(-c2cc(=O)c3c(O)cc(O[C@@H]4O[C@H](CO[C@@H]5O[C@@H](C)[C@H](O)[C@@H](O)[C@H]5O)[C@@H](O)[C@H](O)[C@H]4O)cc3o2)cc1O	inactive	–
N=c1ccn2c(n1)O[C@H]1[C@H](O)[C@@H](CO)O[C@H]12	–	1180 nM (active)
COc1cc(NS(C)(=O)=O)ccc1Nc1c2ccccc2nc2ccccc12	–	934 nM (active)
C[C@H](CCC(=O)O)[C@H]1CC[C@H]2[C@@H]3[C@H](O)C[C@@H]4C[C@H](O)CC[C@]4(C)[C@H]3CC[C@]12C	inactive	–
